Records with an inconclusive call do not appear. Activity calls are given as the source filed them. Rule for the calls, unless noted: active = hit-call score of the fitted dose curve at least 0.9, where 1 is the maximum; inconclusive = response in the unintended direction; inactive = score below 0.9.
Tests used:
[1] = read-out: sulfotransferase (SULT2A), SULT2A1 (gene 6822); assay: CLD_SULT2A_6hr: CellzDirect (CLD) Gene Expression Assay for sulfotransferase (SULT2A) at 6 hours (AID 2283669);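 note: hits raise transcript level above the DMSO vehicle baseline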
Procedure, shortened: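 Primary human hepatocytes from two donor preparations were dosed daily with chemicals or 0.2% DMSO and harvested at 6 h. Transcript induction read by qNPA chemiluminescence, fitted for gain of signal relative to DMSO; morphology-based cytotoxicity annotated.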

[2] = read-out: glucuronosyltransferase (UGT1A1), UGT1A1 (gene 54658); assay: CLD_UGT1A1_6hr: CellzDirect (CLD) Gene Expression Assay for glucuronosyltransferase (UGT1A1) at 6 hours (AID 2283672)
Procedure, shortened: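 Primary human hepatocytes from two donor preparations, dosed with fresh solutions in 0.2% DMSO, harvested at 6 h. UGT1A1 mRNA measured by qNPA chemiluminescence; induction fitted upward versus DMSO.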

[3] = read-out: xenobiotic metabolism (CYP1A1), CYP1A1 (gene 1543); assay: CLD_CYP1A1_24hr: CellzDirect (CLD) Gene Expression Assay for xenobiotic metabolism (CYP1A1) at 24 hours (AID 2283673);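 note: CYP1A1 mRNA level by quantitative nuclease protection with chemiluminescence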
Procedure, shortened: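 Primary human hepatocytes dosed daily with fresh solutions in 0.2% DMSO vehicle. mRNA measured at 24 h by quantitative nuclease protection assay with chemiluminescence; gain-of-signal fit versus DMSO, with morphology-based cytotoxicity flags.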

[4] = read-out: HMG-CoA synthase (HMGCS2), HMGCS2 (gene 3158); assay: CLD_HMGCS2_6hr: CellzDirect (CLD) Gene Expression Assay for HMG-CoA synthase (HMGCS2) at 6 hours (AID 2283682);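 note: actives raise HMGCS2 transcript above the 0.2% DMSO vehicle baseline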
Procedure, shortened: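 Primary human hepatocytes dosed daily with fresh chemical, 0.2% DMSO vehicle; HMGCS2 mRNA measured at 6 h by qNPA chemiluminescence. Gain of signal fitted against DMSO; cytotoxicity flagged from phase-contrast morphology.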

[5] = read-out: xenobiotic metabolism (CYP1A2), CYP1A2 (gene 1544); assay: CLD_CYP1A2_24hr: CellzDirect (CLD) Gene Expression Assay for xenobiotic metabolism (CYP1A2) at 24 hours (AID 2283683)
Procedure, shortened: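 Primary human hepatocytes from two donor preparations dosed daily with multiple concentrations of chemical, 0.2% DMSO vehicle. CYP1A2 mRNA at 24 h quantified by qNPA chemiluminescence; gain of signal analyzed relative to DMSO. Cytotoxicity flagged by phase-contrast morphology.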

[6] = read-out: Cytochrome P450 2B6 (Homo sapiens) (UniProt P20813); assay: CLD_CYP2B6_24hr: CellzDirect (CLD) Gene Expression Assay for xenobiotic metabolism (CYP2B6) at 24 hours (AID 2283686)
Procedure, shortened: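 Primary human hepatocytes dosed daily for two days with fresh solutions, harvested at 24 hours; mRNA induction quantified by qNPA chemiluminescence, gain of signal vs 0.2% DMSO vehicle. Cytotoxicity annotated from phase-contrast morphology.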

[7] = read-out: ABC Transporter (ABCB11), ABCB11 (gene 8647); assay: CLD_ABCB11_24hr: CellzDirect (CLD) Gene Expression Assay for ABC Transporter (ABCB11) at 24 hours (AID 2283674; active = hit-call score of the fitted dose curve at least 0.9, where 1 is the maximum; inactive = score below 0.9)
Procedure, shortened: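 Primary human hepatocytes were dosed daily for two days, with 0.2% DMSO vehicle. ABCB11 mRNA induction was measured at 24 hours by quantitative nuclease protection assay with chemiluminescence. Gain of signal was fitted relative to DMSO.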

[8] = CLD_ACTIN_6hr: CellzDirect (CLD) Gene Expression Assay for Baseline Control (Actin) at 6 hours (AID 2283676);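 note: active means increased actin mRNA relative to DMSO vehicle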
Procedure, shortened: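 Primary human hepatocytes dosed with fresh chemical solutions (vehicle 0.2% DMSO), harvested at 6 h. Actin mRNA quantified by quantitative nuclease protection assay with chemiluminescent read-out, as background control relative to DMSO.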

[9] = read-out: Cytochrome P450 2B6 (Homo sapiens) (UniProt P20813); assay: CLD_CYP2B6_6hr: CellzDirect (CLD) Gene Expression Assay for xenobiotic metabolism (CYP2B6) at 6 hours (AID 2283677);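 note: actives raise CYP2B6 transcript above DMSO baseline so AC50 marks an inducer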
Procedure, shortened: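 Primary human hepatocytes dosed with chemicals at multiple concentrations, vehicle 0.2% DMSO; CYP2B6 mRNA induction measured 6 h after dosing by quantitative nuclease protection assay with chemiluminescence, gain of signal fitted relative to DMSO.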

[10] = read-out: Cytochrome P450 3A4 (Homo sapiens) (UniProt P08684); assay: CLD_CYP3A4_6hr: CellzDirect (CLD) Gene Expression Assay for xenobiotic metabolism (CYP3A4) at 6 hours (AID 2283680)
Procedure, shortened: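 Primary human hepatocytes (two donor preparations) dosed; CYP3A4 mRNA harvested at 6 h and quantified by qNPA chemiluminescence. Gain of signal fitted against 0.2% DMSO vehicle; cytotoxicity flagged by phase-contrast morphology.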

[11] = read-out: Broad substrate specificity ATP-binding cassette transporter ABCG2 (Homo sapiens) (UniProt Q9UNQ0); assay: CLD_ABCG2_24hr: CellzDirect (CLD) Gene Expression Assay for ABC Transporter (ABCG2) at 24 hours (AID 2283685)
Procedure, shortened: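 Primary human hepatocytes were dosed daily with ToxCast chemicals at multiple concentrations (vehicle 0.2% DMSO). ABCG2 mRNA was measured at 24 h by qNPA chemiluminescence; induction was scored as gain of signal versus DMSO.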

[12] = CLD_ACTIN_24hr: CellzDirect (CLD) Gene Expression Assay for Baseline Control (Actin) at 24 hours (AID 2283670)
Procedure, shortened: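 Primary human hepatocytes dosed over multiple concentrations with 0.2% DMSO vehicle; actin mRNA measured at 24 h by qNPA chemiluminescence. Background control endpoint, fitted as gain of signal versus DMSO.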

[13] = read-out: Cytochrome P450 2C19 (Homo sapiens) (UniProt P33261); assay: CLD_CYP2C19_6hr: CellzDirect (CLD) Gene Expression Assay for xenobiotic metabolism (CYP2C19) at 6 hours (AID 2283678)
Procedure, shortened: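 Primary human hepatocytes from two donor preparations were dosed daily, with 0.2% DMSO as vehicle, and harvested 6 h after dosing. CYP2C19 mRNA induction was measured by qNPA chemiluminescence and fitted as gain of signal against DMSO.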

[14] = CCTE_Padilla_ZF_144hpf_TERATOSCORE: (Legacy) CCTE's 144 Hour Post-fertilization zebrafish Assay Teratoscore, Padilla Lab (AID 2283679; active = hit-call score of the fitted dose curve at least 0.9, where 1 is the maximum; inactive = score below 0.9;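 for AC50: zebrafish embryos with chorions exposed by immersion from 6-8 hpf to 5 dpf with daily renewal; teratogenicity score from eye scoring of death hatching and malformations at 144 hpf; higher score means more developmental defects relative to DMSO baseline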)
Procedure, shortened: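 Larvae scored by eye at 144 hpf for death, hatching and malformations after a day in clean Hanks'. Before that, daily-renewed exposure at 80 uM (0.4% DMSO, 26C) from roughly 6-8 hpf through 5 dpf, 4 embryos per chemical.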

[15] = read-out: ABC Transporter (ABCB1), ABCB1 (gene 5243); assay: CLD_ABCB1_24hr: CellzDirect (CLD) Gene Expression Assay for ABC Transporter (ABCB1) at 24 hours (AID 2283684)
Procedure, shortened: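 Primary human hepatocytes, two donor preparations, dosed daily with fresh solutions; vehicle 0.2% DMSO; harvested at 24 h. ABCB1 mRNA measured by quantitative nuclease protection assay (chemiluminescence); morphology-based cytotoxicity annotated.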

[16] = read-out: Cytochrome P450 (CYP24A1_1), CYP24A1 (gene 1591); assay: LTEA_HepaRG_CYP24A1_1: Life Technologies and Expression Analysis (LTEA) Assay for Cytochrome P450 (CYP24A1_1) using HepaRG (AID 2283671; active = hit-call score of the fitted dose curve at least 0.9, where 1 is the maximum; inactive = score below 0.9); conditions: mRNA level, 48 h; actives raise or lower the signal
Procedure, shortened: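 In this test, gene induction or suppression of CYP24A1 in human HepaRG liver cells is measured by qRT-PCR after 48 h chemical treatment (eight concentrations, maximum 100 uM). Values are fitted bidirectionally relative to DMSO.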

[17] = read-out: Cytochrome P450 2C9 (Homo sapiens) (UniProt P11712); assay: CLD_CYP2C9_24hr: CellzDirect (CLD) Gene Expression Assay for xenobiotic metabolism (CYP2C9) at 24 hours (AID 2283688)
Procedure, shortened: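 Primary human hepatocytes from two donor preparations, dosed daily for two days at multiple concentrations; vehicle 0.2% DMSO. CYP2C9 mRNA induction at 24 h measured by qNPA chemiluminescence relative to DMSO; cytotoxicity annotated from morphology.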

Sequence of Cytochrome P450 2C19 (Homo sapiens) (P33261 whole entry, looked up): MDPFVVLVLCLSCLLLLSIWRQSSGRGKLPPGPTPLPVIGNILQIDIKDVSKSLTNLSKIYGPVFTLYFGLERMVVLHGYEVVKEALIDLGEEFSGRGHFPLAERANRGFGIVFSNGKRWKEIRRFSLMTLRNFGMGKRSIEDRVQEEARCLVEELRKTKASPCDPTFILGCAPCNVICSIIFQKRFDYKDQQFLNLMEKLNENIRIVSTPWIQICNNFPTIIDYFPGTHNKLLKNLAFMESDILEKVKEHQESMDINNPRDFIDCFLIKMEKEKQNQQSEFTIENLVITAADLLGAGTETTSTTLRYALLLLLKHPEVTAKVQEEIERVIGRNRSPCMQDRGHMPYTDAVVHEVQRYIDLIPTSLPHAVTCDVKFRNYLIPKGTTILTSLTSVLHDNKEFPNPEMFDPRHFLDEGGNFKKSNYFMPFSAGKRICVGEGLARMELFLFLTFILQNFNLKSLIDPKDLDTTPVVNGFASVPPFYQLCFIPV
Sequence of Cytochrome P450 3A4 (Homo sapiens) (P08684 whole entry, looked up): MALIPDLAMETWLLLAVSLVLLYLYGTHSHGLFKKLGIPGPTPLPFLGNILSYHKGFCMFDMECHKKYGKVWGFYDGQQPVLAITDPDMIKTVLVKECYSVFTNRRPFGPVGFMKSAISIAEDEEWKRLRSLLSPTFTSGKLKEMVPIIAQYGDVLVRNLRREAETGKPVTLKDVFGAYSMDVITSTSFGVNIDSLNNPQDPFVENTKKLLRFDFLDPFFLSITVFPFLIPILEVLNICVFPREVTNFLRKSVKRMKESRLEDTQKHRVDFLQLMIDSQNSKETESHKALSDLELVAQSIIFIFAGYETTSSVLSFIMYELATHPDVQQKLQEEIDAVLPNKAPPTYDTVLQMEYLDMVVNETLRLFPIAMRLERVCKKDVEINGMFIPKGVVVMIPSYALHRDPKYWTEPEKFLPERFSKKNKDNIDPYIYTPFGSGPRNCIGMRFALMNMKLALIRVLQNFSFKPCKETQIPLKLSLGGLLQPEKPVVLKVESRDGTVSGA
Sequence of Broad substrate specificity ATP-binding cassette transporter ABCG2 (Homo sapiens) (Q9UNQ0 whole entry, looked up): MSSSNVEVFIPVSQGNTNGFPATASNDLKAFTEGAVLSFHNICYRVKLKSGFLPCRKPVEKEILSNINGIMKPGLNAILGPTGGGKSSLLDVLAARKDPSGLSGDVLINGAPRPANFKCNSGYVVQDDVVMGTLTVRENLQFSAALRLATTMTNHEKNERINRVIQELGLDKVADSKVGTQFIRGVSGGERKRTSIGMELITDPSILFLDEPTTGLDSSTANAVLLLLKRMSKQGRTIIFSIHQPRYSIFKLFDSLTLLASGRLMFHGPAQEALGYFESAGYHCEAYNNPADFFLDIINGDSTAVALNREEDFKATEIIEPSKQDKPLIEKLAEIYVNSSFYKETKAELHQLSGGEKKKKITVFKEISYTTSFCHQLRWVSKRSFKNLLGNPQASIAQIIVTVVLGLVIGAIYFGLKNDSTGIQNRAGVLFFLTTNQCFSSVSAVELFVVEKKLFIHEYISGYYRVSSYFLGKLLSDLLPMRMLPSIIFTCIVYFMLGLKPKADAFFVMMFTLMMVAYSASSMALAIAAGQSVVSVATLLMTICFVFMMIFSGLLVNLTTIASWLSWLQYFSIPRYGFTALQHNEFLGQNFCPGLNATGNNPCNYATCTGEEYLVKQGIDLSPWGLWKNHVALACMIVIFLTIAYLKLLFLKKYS

N#Cc1c[nH]cc1-c1cccc2c1OC(F)(F)O2
outcome [1]: inactive | outcome [2]: inactive | AC50 [3]: 3.64 µM (active) | outcome [4]: inactive | AC50 [5]: 1.56 µM (active) | AC50 [6]: 3.97 µM (active)

CC(C)N1C(=O)N(c2ccccc2)CSC1=NC(C)(C)C
outcome [2]: inactive | outcome [7]: inactive | outcome [8]: inactive | AC50 [9]: 7.11 µM (active) | outcome [10]: inactive | outcome [5]: inactive | outcome [11]: inactive | AC50 [6]: 4.23 µM (active)

N#CN=C1SCCN1Cc1ccc(Cl)nc1
outcome [1]: inactive | outcome [12]: inactive | outcome [2]: inactive | outcome [3]: inactive | outcome [13]: inactive | outcome [14]: inactive | outcome [10]: inactive | outcome [5]: inactive | outcome [15]: inactive | outcome [11]: inactive | AC50 [6]: 11.6 µM (active)

CC1(C)C(C(=O)OC(C#N)c2cccc(Oc3ccccc3)c2)C1(C)C (stereo unspecified)
outcome [1]: inactive | outcome [2]: inactive | outcome [3]: inactive | outcome [8]: inactive | AC50 [10]: 3.71 µM (active) | outcome [4]: inactive | AC50 [5]: 20 µM (active) | outcome [11]: inactive | AC50 [6]: 4.44 µM (active)

CS(=O)(=O)c1ccc(C(=O)C2C(=O)CCCC2=O)c([N+](=O)[O-])c1
outcome [1]: inactive | outcome [12]: inactive | outcome [3]: inactive | outcome [7]: inactive | outcome [8]: inactive | AC50 [14]: 14.4 µM (active) | outcome [10]: inactive | outcome [5]: inactive | outcome [15]: inactive | outcome [6]: inactive

O=C(O)c1c(Cl)ccc2cc(Cl)cnc12
outcome [1]: inactive | outcome [12]: inactive | outcome [2]: inactive | outcome [3]: inactive | outcome [9]: inactive | outcome [13]: inactive | outcome [14]: inactive | outcome [10]: inactive | outcome [5]: inactive | outcome [11]: inactive | outcome [6]: inactive

COC(=O)N(C(=O)N1CO[C@@]2(C(=O)OC)Cc3cc(Cl)ccc3C2=N1)c1ccc(OC(F)(F)F)cc1
outcome [1]: inactive | outcome [2]: inactive | AC50 [3]: 1.86 µM (active) | outcome [8]: inactive | AC50 [10]: 1.21 µM (active) | AC50 [5]: 1.28 µM (active) | AC50 [6]: 1.9 µM (active)

Nc1c(Cl)c(Cl)nc(C(=O)O)c1Cl
outcome [16]: inactive | outcome [2]: inactive | outcome [3]: inactive | outcome [8]: inactive | outcome [13]: inactive | outcome [14]: inactive | outcome [4]: inactive | AC50 [5]: 20 µM (active) | outcome [11]: inactive | outcome [6]: inactive

CCOc1cc(C(C)(C)C)ccc1C1COC(c2c(F)cccc2F)=N1 (stereo unspecified)
outcome [1]: inactive | outcome [2]: inactive | AC50 [3]: 20 µM (active) | AC50 [9]: 4.69 µM (active) | AC50 [14]: 1.9 µM (active) | AC50 [10]: 4.26 µM (active) | outcome [4]: inactive | AC50 [5]: 15.7 µM (active) | AC50 [6]: 1.9 µM (active)

COC(=O)NS(=O)(=O)c1ccc(N)cc1
outcome [1]: inactive | AC50 [2]: 20 µM (active) | AC50 [3]: 0.00106 µM (active) | outcome [7]: inactive | outcome [8]: inactive | outcome [9]: inactive | outcome [13]: inactive | outcome [10]: inactive | outcome [4]: inactive | outcome [5]: inactive | outcome [6]: inactive

CC(C)NC(=O)N1CC(=O)N(c2cc(Cl)cc(Cl)c2)C1=O
outcome [1]: inactive | outcome [2]: inactive | AC50 [3]: 20 µM (active) | outcome [7]: inactive | outcome [8]: inactive | AC50 [14]: 74.4 µM (active) | outcome [10]: inactive | AC50 [5]: 15.7 µM (active) | outcome [15]: inactive | AC50 [6]: 10.4 µM (active)

O=C(Nc1ccccc1-c1ccc(Cl)cc1)c1cccnc1Cl
outcome [1]: inactive | outcome [2]: inactive | AC50 [3]: 5.36 µM (active) | outcome [8]: inactive | outcome [13]: inactive | AC50 [14]: 3.12 µM (active) | outcome [4]: inactive | AC50 [5]: 6.74 µM (active) | outcome [15]: inactive | AC50 [6]: 0.427 µM (active)

CC(C)Oc1cccc(NC(=O)c2ccccc2C(F)(F)F)c1
outcome [16]: inactive | outcome [2]: inactive | AC50 [3]: 20 µM (active) | outcome [13]: inactive | AC50 [14]: 15.9 µM (active) | outcome [10]: inactive | AC50 [5]: 20 µM (active) | outcome [11]: inactive | AC50 [6]: 4.95 µM (active)

COc1cc(Cl)c(OC)cc1Cl
outcome [1]: inactive | outcome [2]: inactive | outcome [3]: inactive | outcome [10]: inactive | outcome [5]: inactive | outcome [15]: inactive | outcome [11]: inactive | AC50 [6]: 0.598 µM (active)

CCC(C)n1c(=O)[nH]c(C)c(Br)c1=O (stereo unspecified)
outcome [1]: inactive | outcome [16]: inactive | outcome [2]: inactive | AC50 [3]: 5.45 µM (active) | outcome [4]: inactive | AC50 [5]: 7.45 µM (active) | AC50 [6]: 1.56 µM (active)

Cc1nc(N(C)C)nc(OC(=O)N(C)C)c1C
outcome [1]: inactive | outcome [2]: inactive | AC50 [3]: 2.75 µM (active) | outcome [7]: inactive | outcome [8]: inactive | AC50 [10]: 5.6 µM (active) | AC50 [5]: 3.66 µM (active) | outcome [11]: inactive | AC50 [6]: 4.29 µM (active) | outcome [17]: inactive

From PubChem BioAssay (EPA / NIEHS)
